Laboratory results as given in PubChem BioAssay AID2314 (National Center for Advancing Translational Sciences (NCATS), 2010).
In all, about 300,000 compounds went through this assay and about 37,000 (12%) were called active. Rule as the data show it: active = max response mostly above about 13% (no sharp cut-off); inactive = mostly below about 14%. What follows is part of a selection rich in actives, with near analogues and random picks from the rest.

Assay: Cycloheximide Counterscreen for Small Molecule Inhibitors of Shiga Toxin; also: read at 38.3 µM for the half of the compounds with a filed dose; 0% is about no effect
Settings: cell reporter, cycloheximide protein synthesis inhibition counterscreen; stronger effect = higher value
With `COc1ccc(N(Cc2cc3ccc(C)cc3[nH]c2=O)S(=O)(=O)c2ccccc2)cc1` the max response was 0.769% (inactive). For `Cn1ccc(=Nc2ccc(NC(=O)c3ccc(N=c4ccn(C)c5ccc([N+](=O)[O-])cc45)cc3)cc2)cc1`, the max response was -1.72% (inactive). For `O=C(NCc1ccccn1)c1cc(-c2ccccc2Cl)on1`, the max response was 38.8% (active). For `Cc1cccc(-n2c(O)c(C=NC34CN5CN(CN(C5)C3)C4)c(=O)[nH]c2=O)c1`, the max response was 8.1% (inactive). In the case of `C=CCN(C(=O)Cn1ncc2c1-c1cc(C)ccc1OC2)c1ccccc1`, the max response is reported as -3.22% (inactive). For `O=C(O)c1ccc(OCC2CCCO2)cc1` (stereo not given), the max response was -2.17% (inactive). With `COc1cccc(NC(=S)NC(=O)c2c(Cl)c(C)nn2C)c1` the max response was 18.3% (inactive). In the case of `CC(C)=CCN1CCN(Cc2cc3ccccc3[nH]2)CC1CCO` (stereo not given), the max response is reported as -3.61% (inactive). In the case of `COc1ccc(NC(=S)N2CCCC(CO)C2)c(OC)c1` (stereo not given), the max response is reported as -1.58% (inactive). In the case of `C[C@H]1[C@H]2c3nc4ccccc4n3C[C@H]1ON2C1CCCCC1`, the max response is reported as 2.13% (inactive). In the case of `COc1ccccc1OCC(=O)O/N=C(\N)c1ccccn1`, the max response is reported as 46.9% (active). For `Cc1ccc(C(=O)OCC(=O)NC(=O)Cc2ccccc2)c(O)c1`, the max response was 4.77% (inactive). With `Cc1cc(C)c2nc(-c3ccco3)cc(C(=O)O)c2c1` the max response was 0.856% (inactive). With `COc1ccc(C(=O)C[n+]2ccc(C)cc2)cc1` the max response was 0.721% (inactive). With `COc1ccc(C(CNC(=O)COc2ccc([N+](=O)[O-])cc2)N2CCCCC2)cc1` (stereo not given) the max response was -2.15% (inactive). With `Cc1c(Cl)cccc1NC(=O)NCc1ccc(C)n1C` the max response was -4% (inactive). For `CC(C)c1ccc(Nc2ncccc2C#N)cc1`, the max response was 43.2% (active). In the case of `CC(C)C(=O)N1CC(=O)Nc2ccc(F)cc2C1c1ccc(F)cc1` (stereo not given), the max response is reported as 0.988% (inactive). With `COc1ccccc1CCCNC(=O)C1CCC(=O)N(CCN2CCOCC2)C1` (stereo not given) the max response was -2.68% (inactive). With `Cc1cc(C)nc(NC(=O)/C=C/c2ccc(Cl)cc2)n1` the max response was 17.8% (active). With `CCOc1ccc(NC(=O)c2ccc(CSc3nnnn3C)cc2)cc1` the max response was 20.2% (active). For `COc1ccccc1NC(=O)c1ccc(N2CC3CC(C2)c2cccc(=O)n2C3)c(NC(=O)c2cccnc2)c1` (stereo not given), the max response was -5.5% (inactive). With `COc1ccc2nc(Nc3nc(-c4cc5ccccc5oc4=O)cs3)sc2c1` the max response was 13.6% (active). In the case of `O=C(Cc1ccc(Br)cc1)NCCN1CCOCC1`, the max response is reported as -13% (inactive). For `COc1cc(/C=N/NC(=O)CNC(=O)c2ccncc2)ccc1OC(C)=O`, the max response was -4.24% (inactive). In the case of `C/C(=N\N=C(N)N)c1ccc(Cl)cc1`, the max response is reported as -3.34% (inactive). For `CN(CC1CCCO1)S(=O)(=O)c1ccc(C(=O)Nc2ccc(F)cc2)cc1` (stereo not given), the max response was 3.84% (inactive). With `CCN(CC)c1ccc(/C=N/NC(=O)CNC(=O)c2cccs2)cc1` the max response was 19.2% (active). With `O=[N+]([O-])c1cc(C(F)(F)F)ccc1NCCc1ccncc1` the max response was 9.83% (inactive). In the case of `O=C(NC(=O)c1cc(OCC(F)(F)F)ccc1OCC(F)(F)F)Nc1ccccc1`, the max response is reported as 8.68% (active). For `C=CCn1cc(C(=O)NCc2ccc(Cl)cc2)c(=O)c2cc(S(=O)(=O)N(CC)CC)ccc21`, the max response was -6.07% (inactive). With `CC1CCCCN1CCCNc1ccc(C(CC(N)=O)NC(=O)c2ccccc2)cc1[N+](=O)[O-]` (stereo not given) the max response was -1.02% (inactive). For `Cc1cc(-c2nnc(SCC(=O)Nc3ccc(S(N)(=O)=O)cc3)n2N)n[nH]1`, the max response was 1.41% (inactive). With `S=c1[nH]nc(-c2ccco2)n1/N=C/c1ccc(Br)s1` the max response was 1.13% (inactive). With `Cc1cc(SCC(=O)c2ccccc2)nc(SCC(=O)c2ccccc2)n1` the max response was 6.74% (inactive). In the case of `COc1cc(C(=O)OC2CCOC2=O)c([N+](=O)[O-])cc1OC` (stereo not given), the max response is reported as -5.93% (inactive). With `COc1ccc2cc(CCl)c(Cl)nc2c1` the max response was 27% (active). For `CSc1ccccc1NC(=O)c1cc(C2CC2)on1`, the max response was 37.7% (active). With `O=C1CCCc2nn(-c3ccccc3)nc21` the max response was 31.9% (active). With `OC(c1nc2ccc(F)cc2[nH]1)C(O)c1nc2ccc(F)cc2[nH]1` (stereo not given) the max response was -0.936% (inactive). For `CC1CCC(NS(=O)(=O)c2ccc3c(c2)CC(=O)N3)CC1` (stereo not given), the max response was 8.83% (inactive). With `COc1cccc(C(=O)Nc2cc3c(cc2Br)OCCCO3)c1` the max response was 86.1% (active). For `CCn1c(SCC(=O)Nc2ccc(Br)cc2)nc2sc3c(c2c1=O)CCN(C)C3`, the max response was 9.46% (inactive). For `CCOc1ccc(/C=N/NC(=O)CSc2ccccn2)cc1O`, the max response was 1.88% (inactive). In the case of `CCC1CCCCN1C(=S)Nc1ccc(S(=O)(=O)Nc2ncccn2)cc1` (stereo not given), the max response is reported as -2.13% (inactive). With `O=[N+]([O-])c1cc([N+](=O)[O-])c(Oc2cc(F)cc(F)c2F)cc1NN1CCCCC1` the max response was 0.495% (inactive). For `CCS(=O)(=O)N1Cc2ccccc2CC1C(=O)Nc1nc2ccc(F)cc2s1` (stereo not given), the max response was 77.8% (active). For `O=C(/C=C/c1ccccc1)c1ccoc1`, the max response was 40.4% (active). In the case of `CC(C)n1c(NCc2c[nH]c3ccccc23)nc2ccccc21`, the max response is reported as 5.28% (inactive). For `COc1ccc(-c2[nH]ncc2CN(C)Cc2cc(C)[nH]n2)c(F)c1`, the max response was 7.91% (inactive). For `O=C(C1=C[C@H](c2coc3ccccc3c2=O)C[C@H](OCc2ccc(CO)cc2)O1)N1CCN(Cc2ccccc2)CC1`, the max response was 1.24% (inactive). For `COc1ccc(-c2csc(NC(=O)c3ccc(N4C(=O)CCC4=O)cc3)n2)cc1OC`, the max response was -1.22% (inactive). With `O=C(CSC1=Nc2ccccc2C2=NC(CC(=O)NCc3ccco3)C(=O)N12)NCc1ccco1` (stereo not given) the max response was 6.84% (inactive). In the case of `CCOc1ccc(C2c3[nH]c4ccccc4c3CCN2Cc2cccn2-c2ncccn2)cc1` (stereo not given), the max response is reported as 0.0691% (inactive). For `COCCNC(=O)CSc1nc2sccc2c(=O)n1-c1ccccc1`, the max response was -7.71% (inactive). With `COc1cccc(NC(=O)Nc2nnc(N3CCCCC3C)s2)c1` (stereo not given) the max response was 43.6% (active). In the case of `O=C(Nc1ccccc1)c1ccc2c(c1)OCCCO2`, the max response is reported as 41.3% (active). In the case of `O=C(CCCNS(=O)(=O)c1cccc2nsnc12)NCCN1CCN(c2ccccc2F)CC1`, the max response is reported as -4.37% (inactive). For `CCOC(=O)c1c(-c2ccccc2)oc2ccc(OCC(N)=O)cc12`, the max response was -1.21% (inactive). In the case of `Cc1ccc(NC(=O)Nc2cc(-c3ccccc3)nn2C)cc1Cl`, the max response is reported as 1.12% (inactive). For `Cc1cccc(Nc2ccccc2C(=O)NCc2ccco2)c1C`, the max response was -4.07% (inactive). In the case of `Cc1cccc(C)c1NC(=O)N1CC(C)OC(C)C1` (stereo not given), the max response is reported as -0.915% (inactive). In the case of `S=C(NCc1ccco1)NCc1ccccc1Cl`, the max response is reported as -2.41% (inactive). In the case of `O=C(Nc1ccc2c(c1)C(=O)OC2)Nc1cccc2ccccc12`, the max response is reported as 8.24% (inactive). With `O=C(NCCCN1CCCC1=O)C(=O)NCC1OCCN1S(=O)(=O)c1ccc(Br)cc1` (stereo not given) the max response was 0.895% (inactive). With `CC1CCCCC1NC(=O)c1cn(C)c2ccc(S(=O)(=O)N3CCOCC3)cc2c1=O` (stereo not given) the max response was 1.03% (inactive). For `O=C(CSc1nnc(-c2cccs2)n1-c1ccccc1)NCc1ccco1`, the max response was -2.76% (inactive). For `COc1ccc(Cl)cc1NS(=O)(=O)c1cccc(C(=O)NCC2CCCO2)c1` (stereo not given), the max response was -3.64% (inactive). With `CC1(c2ccc3ccccc3c2)NC(=O)N(CC(N)=O)C1=O` (stereo not given) the max response was -1.55% (inactive). For `Cc1cc2cc3c(N)[nH]nc3nc2cc1C`, the max response was 20.7% (active). With `O=C(c1cccs1)N1CCCC(c2nc(-c3ccc(F)cc3)no2)C1` (stereo not given) the max response was 26.6% (active). For `O=C(CC1C(=O)NCCN1C(=O)c1ccc([N+](=O)[O-])cc1)Nc1cccc(Cl)c1` (stereo not given), the max response was 5.86% (inactive). In the case of `O=C1NC(Nc2nc3ccccc3s2)(C(F)(F)F)C(=O)N1C1CCCCC1` (stereo not given), the max response is reported as 0.879% (inactive). With `CC1CCN(C(=O)Cn2cc(C(=O)c3ccco3)c3ccccc32)CC1` the max response was 23% (active). With `Cc1ccc(CSCCNC(=O)CN(c2ccc(F)cc2)S(C)(=O)=O)cc1` the max response was -2.68% (inactive). In the case of `CCN1/C(=C/c2ccc3ccc(C)cc3[n+]2CC)Sc2ccccc21`, the max response is reported as 11.9% (active). For `COc1ccccc1CC(=O)Nc1ccc([N+](=O)[O-])cc1OC`, the max response was -1.19% (inactive). With `OCCN1CCN(C(=S)c2ccc(-c3ccccc3)cc2)CC1` the max response was -2.28% (inactive). For `COc1ccc(Nc2nc(NCc3ccco3)nc(N/N=C/c3ccccc3Cl)n2)cc1`, the max response was 16.9% (active). In the case of `CCC(=O)/C(=C(/O)c1ccccc1)c1nc2ccccc2[nH]1`, the max response is reported as 31% (active). In the case of `Cc1noc(C)c1S(=O)(=O)Nc1ccc(C(=O)N2CCN(c3ccc(F)cc3)CC2)cc1`, the max response is reported as 11.8% (inactive). In the case of `O=C(CC1Nc2ccccc2NC1=O)Nc1ccccc1` (stereo not given), the max response is reported as 31% (active). In the case of `COc1ccc(/C=C2/SC(=O)N(CCCCCC(=O)Nc3ccccc3C(=O)O)C2=S)cc1`, the max response is reported as -7.35% (inactive). With `O=C(c1ccc(OC2CCN(C/C=C/c3ccc(F)cc3)CC2)cc1)N1CCCCC1` the max response was -0.769% (inactive). With `COc1ccc2[nH]c3c(C)c4cc[n+](C)cc4c(C)c3c2c1` the max response was -3.46% (inactive). For `CC(=O)Nc1cccc(/C(C)=N/NC(=O)c2c(-c3ccccc3Cl)noc2C)c1`, the max response was 0.404% (inactive). With `Cc1nc(-c2ccccc2)cn2c1nc1ccccc12` the max response was 12.4% (inactive). In the case of `Cc1ccc(S(=O)(=O)/N=C(/Nc2ccc3[nH]c(=O)[nH]c3c2)c2ccccc2)cc1`, the max response is reported as -2.26% (inactive). For `O=c1c2ccccc2ncn1CCCCOc1ccccc1F`, the max response was 1.24% (inactive). With `CO/N=C(\N)c1ccc([N+](=O)[O-])cc1` the max response was 0.264% (inactive). For `CC(=O)c1nn(-c2cccc(C(F)(F)F)c2)c(=O)[nH]c1=O`, the max response was -1.16% (inactive). With `COc1ccccc1N1CCN(C(=O)c2cc(=O)c3cc(C)cc(C)c3o2)CC1` the max response was -2.78% (inactive). With `COC(=O)Nc1ccc(S(=O)(=O)Nc2cc(OC)nc(OC)n2)cc1` the max response was 8.38% (inactive). For `O=C(Nc1cccnc1)c1cc(Cl)ccc1Cl`, the max response was 1.75% (inactive). With `Cc1ccc(C(=O)NNc2ncnc3ccccc23)cc1` the max response was 37.5% (active). For `Cc1ccccc1N/N=C/c1ccc(N2CCOCC2)cc1`, the max response was 21.1% (active). For `NC(=O)C1CCN(C(=O)c2ccc3c(=O)n(Cc4cccc(Br)c4)c(=S)[nH]c3c2)CC1`, the max response was -3.9% (inactive). For `O=C(NC(Cc1c[nH]c2ccccc12)C(=O)O)/C(=C/c1ccco1)NC(=O)c1ccccc1` (stereo not given), the max response was 7.91% (inactive). For `O=C(Nc1cccc(C(F)(F)F)c1)c1ccc(N2CCNCC2)c([N+](=O)[O-])c1`, the max response was 0.923% (inactive). With `CC(C)N1CCc2c(sc(NC(=O)Cc3ccccc3)c2C#N)C1` the max response was 1.8% (inactive). In the case of `Cc1cccc(C)c1OC(=O)CSc1nnc(-c2ccccc2)o1`, the max response is reported as -2.59% (inactive). For `COc1ccccc1-n1c(SCC(=O)Nc2cccc(C(=O)O)c2)nnc1-c1ccccc1O`, the max response was 0.473% (inactive). In the case of `Cc1ccccc1OCC(=O)NNC(=O)c1cc(S(=O)(=O)N(C)C)ccc1N1CCCC1`, the max response is reported as -2.55% (inactive). In the case of `O=C(CSc1nc2ccccc2o1)N1c2ccccc2Sc2ccc(Cl)cc21`, the max response is reported as -1.63% (inactive). For `Cc1ccc2nc(-c3cccc(Br)c3)cc(C(=O)Nn3cnnc3)c2c1`, the max response was 7.61% (inactive).
